Experimental findings from PubChem BioAssay (NCI) are described below.

This assay has as its system MDA-MB-468 breast. The assay is described as follows: NCI-60 one-dose screen, 48 h (100 = growth as untreated, 0 = no growth, -100 = all killed). As to conditions: 10 µM unless noted.

This is part of a sample that, as a whole, favours compounds with a hit. Of some 83,000 tested, about 20% had one in any assay.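 How to read the values: 0–100, growth inhibition (40 = 60% inhibited); 0, no net growth; -100 to 0, cell death (-40 = 40% of starting cells died; -100 = all dead).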 Values without a mark were called inactive. Activity calls are given as the source filed them. The calls were made as follows: active = growth percent below 10; inactive = the rest.

With `CCCC(=O)NC(c1cccnc1)c1cc(C(C)=O)c2cccnc2c1O` (stereo not given), the growth was 15.8%.
Regarding `COC1OC2COC(c3ccccc3)OC2C(=O)C1NC(=O)c1ccccc1` (stereo not given), the growth was 113%.
The same measure for `Cc1cc(C)c(-c2c(N)cc(Br)cc2Br)c(N)c1`: -17.1% (active).
Consider `O=S(Cc1ccccc1)/C(=C/NC(=S)Nc1cc(Cl)ccc1Cl)c1ccccc1` (stereo not given), for which the growth is 106%.
On to `Nc1ccc2ccccc2c1-c1c(N)ccc2ccccc12`, for which the growth is 11.8%.
The same measure for `O=C(Nc1ccc(Oc2cccc(F)c2)c(Cl)c1)c1cnccn1`: 0.0833% (active).
For `CN1CCN(c2nc(-c3csc(-c4ccncc4)n3)cc3ccccc23)CC1` the value was 25.8%; for `CCCCCn1c(C)cc(/C=C\c2ccc3cc(C)ccc3[n+]2C)c1C`, -82.4% (active).
On to `COc1ccc(OC)c(/C=C2\COc3ccc(O)c(O)c3C2=O)c1`, for which the growth is 16.6%.
The same measure for `COc1ccc2c(Cl)cc(NC(=O)Nc3c(C)cccc3C)nc2c1`: 79.2%; for `COc1ccc(CCNc2nc(SC)nc(-c3cccc([N+](=O)[O-])c3)c2C#N)cc1OC`: 84.8%.
Consider `Cc1ccccc1-c1cc(Cc2ccc(F)cc2)c(=O)[nH]n1`, for which the growth is 109%.
Consider `CNC(=O)c1cc(Oc2ccc(NC(=O)Nc3ccc(Cl)c(C(C)(C)C)c3)c(F)c2)ccn1`, for which the growth is 7.76% (active).
`COc1cc(/C=C/C(=O)c2c(-c3ccc(Cl)cc3)nc3sc(C)nn23)cc(OC)c1OC`: the growth was 65.7%.
For `CCCC(=O)NC(c1cccnc1)c1cc(C(C)(C)C)c2cccnc2c1O` (stereo not given) the value was -20.4% (active).
